HT1080NT lethal: qHTS for induction of synthetic lethality in tumor cells producing 2HG: qHTS for the HT-1080-NT fibrosarcoma cell line; HT-1080-NT fibrosarcoma viability, CellTiter-Glo ATP luminescence, 48 h; Potency, µM (titrated, usually from 46.1 µM), for the others: at the highest dose activity, negative = less viability, usual class: cytotoxic; actives 1.6% (n = 360,000); AID 686970, 2013;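 further: NT is the 2HG producing partner of a matched IDH1 knockdown line; 0% = DMSO-treated cells and -100% = media-only wells without cells; nearly all actives have a fitted effect of over 55% in size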
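Read-out is CellTiter-Glo luminescence after 10 minutes at room temperature, following 48 hours' compound treatment of HT-1080-NT cells (750 cells/well, RPMI, 5% FBS, 37 degrees C).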
KB-V1 MDR tox: qHTS assay for MDR1-selective chemotherapeutics: Primary screen using the drug-selected MDR subline cells KB-V1. Potency, µM (highest dose often 46.1 µM), usual class: cytotoxic. actives 3.4% (n = 400,000). KB-V1 MDR cells viability, CellTiter-Glo, 72 h. AID 1347076, 2019; further: nearly all actives have a fitted effect of over 60% in size
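qHTS viability screen in drug-selected KB-V1 MDR cells: 72 h compound treatment at 37 degrees C, ATP luminescence end point.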
TDP1 cell noCPT: qHTS for Inhibitors of human tyrosyl-DNA phosphodiesterase 1 (TDP1): qHTS in cells in absence of CPT. DT40 Tdp1-/- hTDP1 cells, no CPT, ATP luminescence, 48 h. Potency, µM (series often up to 46.2 µM), for the others: at the highest dose activity change, negative = growth inhibition, actives largely listed as inhibitors. actives 15% (n = 420,000); further: nearly all actives have a fitted effect of over 55% in size
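Camptothecin absent (DMSO only). Human TDP1-complemented DT40 knockout cells, 400 cells/well, 37 °C for minimum 48 hr; ATP measured via CellTiter-Glo, 30 min dark incubation, luminescence.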
TDP1 cell CPT: qHTS for Inhibitors of human tyrosyl-DNA phosphodiesterase 1 (TDP1): qHTS in cells in presence of CPT | chicken DT40 Tdp1-/-;hTDP1 cells + 20 nM CPT, ATP luminescence, 48 h | Potency, µM (titrated, usually from 46.2 µM), for the others: top-dose activity change, negative = growth inhibition, usual class: inhibitors | actives 12% (n = 420,000) | AID 686979, 2013; further: nearly all actives have a fitted effect of over 55% in size
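Chicken DT40 Tdp1-/- cells complemented with human TDP1, 400 cells/well, exposed to compounds plus 20 nM camptothecin for at least 48 h at 37 C; viability read as ATP content by CellTiter-Glo luminescence.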
KB-3-1 tox: qHTS assay for MDR1-selective chemotherapeutics: Primary screen using the parental adenocarcinoma cell KB-3-1. KB-3-1 viability, CellTiter-Glo ATP luminescence, 72 h. AID 1347075, 2019. Potency, µM (top dose mostly 46.1 µM), actives largely listed as cytotoxic. actives 1.4% (n = 400,000); further: nearly all actives have a fitted effect of over 60% in size
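Viability of parental KB-3-1 cells, measured by CellTiter-Glo luminescence, followed a 72 h incubation at 37 °C with pinned compounds in phenol-red-free DMEM containing 10% FBS.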
HT1080 IDH1KD tx: qHTS for induction of synthetic lethality in tumor cells producing 2HG: qHTS for the HT-1080-IDH1KD cell line; HT-1080 IDH1 knockdown viability, ATP luminescence, 48 h; actives 2% (n = 360,000); Potency, µM (highest dose often 46.1 µM), inactives show at the top dose activity, negative = toxicity, most hits filed as cytotoxic; AID 686971, 2013;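 further: 0% = DMSO wells and -100% = cell-free medium wells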
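After a 2 h attachment period, IDH1KD HT-1080 cells took pin-transferred compound for 48 h at 37 °C; ATP-based luminescence after 10 min room-temperature reagent incubation reported viability.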
An asterisk follows results filed as active; [ ] = another dose, or the depositor's remark. This is a sample that favours compounds with a hit; in the whole collection about 19% have one here. The call rests on the fitted dose curve; in most records, active means well fitted curve in the direction sought with a large enough effect; inconclusive means small, poorly fitted or top-dose-only effect, or another doubt; inactive means no such curve, though single readings can be large; an effect the other way counts as inactive or inconclusive. Unless noted, on the % scale 0 is the no-effect control and ±100 the full control effect; potency means the concentration at half of the fitted maximal effect.

What do the screens show for `Cc1ccc(N(CC(=O)NCCc2ccccc2C)S(=O)(=O)N(C)C)cc1`?
KB-V1 MDR tox: inactive; TDP1 cell noCPT: inconclusive; TDP1 cell CPT: -20%; KB-3-1 tox: inactive

Results for CC(NC(=O)c1ccc(Cn2cc([N+](=O)[O-])cn2)o1)c1ccccc1 (stereo unspecified) ?
HT1080NT lethal: -5%; KB-V1 MDR tox: inactive; TDP1 cell noCPT: -8%; TDP1 cell CPT: -3%; KB-3-1 tox: inactive; HT1080 IDH1KD tx: 7%

What do the screens show for `C=CCC(CC(O)COCCC)C(=O)NNC(=S)Nc1ccccc1` (stereo unspecified)?
HT1080NT lethal: 22%; KB-V1 MDR tox: inconclusive; TDP1 cell noCPT: 2.3µM*; TDP1 cell CPT: 4.6µM*; KB-3-1 tox: inactive; HT1080 IDH1KD tx: 9%

What do the screens show for `N#Cc1cccc(NC(=O)CCNS(=O)(=O)c2ccc3c(c2)CCN3C(=O)C2CC2)c1`?
KB-V1 MDR tox: inconclusive; TDP1 cell noCPT: inconclusive; TDP1 cell CPT: inconclusive; KB-3-1 tox: inactive

How did CC(=O)N1C[C@@H](CO)[C@@H](N(C)C(=O)C2CCCCC2)C[C@H]1c1ccccc1 do in these assays?
HT1080NT lethal: 22%; KB-V1 MDR tox: inactive; TDP1 cell noCPT: 3%; TDP1 cell CPT: 2%; KB-3-1 tox: inactive; HT1080 IDH1KD tx: 2%

What do the screens show for `COc1cccc(OCc2cc(C(=O)N3CCN(c4ccccc4O)CC3)no2)c1`?
HT1080NT lethal: -8%; KB-V1 MDR tox: inactive; TDP1 cell noCPT: 13µM*; TDP1 cell CPT: 16µM*; KB-3-1 tox: inactive; HT1080 IDH1KD tx: -5%

Results for O=C(NCc1ccccc1)C1C(c2ccc3c(c2)OCO3)=Nc2ccccc2N1C(=O)c1cccc2ccccc12 (stereo unspecified) ?
HT1080NT lethal: 1%; KB-V1 MDR tox: inactive; TDP1 cell noCPT: inconclusive; TDP1 cell CPT: -9%; KB-3-1 tox: inactive; HT1080 IDH1KD tx: -8%

What do the screens show for `C=C(C)c1cccc(C(C)(C)NC(=O)Nc2nncs2)c1`?
HT1080NT lethal: -8%; KB-V1 MDR tox: inactive; TDP1 cell noCPT: -25%; TDP1 cell CPT: -24%; KB-3-1 tox: inactive; HT1080 IDH1KD tx: -15%

How did COc1cc(C)c(Cc2cnc(N)nc2N)cc1OC do in these assays?
KB-V1 MDR tox: inactive; TDP1 cell noCPT: 13µM*; TDP1 cell CPT: inconclusive; KB-3-1 tox: inactive

How did COc1ccc(OC)c(NC(=O)CCc2c(C)nc3c(c(C)nn3C(C)(C)C)c2C)c1 do in these assays?
KB-V1 MDR tox: inactive; TDP1 cell noCPT: 16µM*; TDP1 cell CPT: inconclusive; KB-3-1 tox: inactive

What do the screens show for `CC(=O)OCCNc1cc(SCc2ccco2)c2nonc2c1[N+](=O)[O-]`?
HT1080NT lethal: -12%; KB-V1 MDR tox: inactive; TDP1 cell noCPT: 18µM*; TDP1 cell CPT: inconclusive; KB-3-1 tox: inactive; HT1080 IDH1KD tx: inconclusive

How did Cc1nc2cc(NC(=O)[C@@H]3C[C@@H](Sc4ccccn4)CN3Cc3ccccc3)ccc2s1 do in these assays?
TDP1 cell noCPT: -10%; TDP1 cell CPT: 5%[9.04 µM]

Results for Cc1ccc(-n2ncc(C(=O)N3CCN(C4CCCCC4)CC3)c2C2CCN(C(=O)OC(C)(C)C)CC2)cc1C ?
KB-V1 MDR tox: inactive; TDP1 cell noCPT: 7.3µM*; TDP1 cell CPT: 8.2µM*; KB-3-1 tox: inactive

What do the screens show for `Cc1cccc(CCN(C(=O)Cc2cccs2)C(C(=O)NC2CCCCC2)c2cccnc2)c1` (stereo unspecified)?
HT1080NT lethal: -6%; KB-V1 MDR tox: inactive; TDP1 cell noCPT: inconclusive; TDP1 cell CPT: 5.8µM*; KB-3-1 tox: inactive; HT1080 IDH1KD tx: 2%

What do the screens show for `CCCN1CCN(CCCNC(=O)Cn2c(-c3cccs3)cc3cc(Cl)ccc32)CC1`?
KB-V1 MDR tox: inactive; TDP1 cell noCPT: inconclusive; TDP1 cell CPT: inconclusive; KB-3-1 tox: inactive

Results for CC(=O)Nc1ccc(C(=O)CCl)cc1 ?
HT1080NT lethal: inconclusive; KB-V1 MDR tox: inconclusive; TDP1 cell noCPT: 2.1µM*; TDP1 cell CPT: 1.5µM*; KB-3-1 tox: inactive; HT1080 IDH1KD tx: inconclusive

What do the screens show for `Cc1cccc(C)c1OC(=O)CSc1nnc(-c2cccs2)o1`?
KB-V1 MDR tox: inactive; TDP1 cell noCPT: 4%; TDP1 cell CPT: 0%; KB-3-1 tox: inactive

Results for COc1cccc(-n2ccnc2SCC(=O)Nc2ccc(Cl)c(Cl)c2)c1 ?
TDP1 cell noCPT: inconclusive; TDP1 cell CPT: -26%

How did O=C(NCC1CCCO1)c1cc2c([nH]c3ccccc32)c(-c2cccc(Cl)c2)n1 (stereo unspecified) do in these assays?
HT1080NT lethal: -25%; KB-V1 MDR tox: inconclusive; TDP1 cell noCPT: 2.3µM*; TDP1 cell CPT: 4.1µM*; KB-3-1 tox: inconclusive; HT1080 IDH1KD tx: -25%

How did Cc1cccc(-n2cc(CNCCN3CCOC3=O)c(-c3cccc(F)c3)n2)c1 do in these assays?
HT1080NT lethal: -19%; KB-V1 MDR tox: inactive; TDP1 cell noCPT: 21µM*; TDP1 cell CPT: inconclusive; KB-3-1 tox: inactive; HT1080 IDH1KD tx: inconclusive

What do the screens show for `CCOC(=O)Cc1c(C)nc2cc(-c3ccc(C(C)(C)C)cc3)nn2c1C`?
KB-V1 MDR tox: inactive; TDP1 cell noCPT: 15µM*; TDP1 cell CPT: inconclusive; KB-3-1 tox: inactive

Results for COc1ccc(CNc2ncnc3cc(Cl)ccc23)cc1 ?
HT1080NT lethal: -26%; KB-V1 MDR tox: 21µM*; TDP1 cell noCPT: 13µM*; TDP1 cell CPT: 15µM*; KB-3-1 tox: inconclusive; HT1080 IDH1KD tx: -28%

Source: PubChem BioAssay (National Center for Advancing Translational Sciences (NCATS))
